# An excerpt weighted towards active compounds, which were near 8% of everything screened.
# RORg inh: inhibitors of mouse ROR gamma transcriptional activity. actives 5.4% (n = 310,000). P51450. Potency, µM (top dose mostly 53.6 µM), without a hit: top-dose activity change, negative = inhibition, most hits filed as inhibitors. Drosophila S2 Gal4-RORgamma UAS-luciferase reporter, 20 h; further: potency means the concentration at half of the fitted maximal effect; nearly all actives have a fitted effect of over 60% in size
# Target sequence (P51450 whole entry, looked up, the tested form may be a part): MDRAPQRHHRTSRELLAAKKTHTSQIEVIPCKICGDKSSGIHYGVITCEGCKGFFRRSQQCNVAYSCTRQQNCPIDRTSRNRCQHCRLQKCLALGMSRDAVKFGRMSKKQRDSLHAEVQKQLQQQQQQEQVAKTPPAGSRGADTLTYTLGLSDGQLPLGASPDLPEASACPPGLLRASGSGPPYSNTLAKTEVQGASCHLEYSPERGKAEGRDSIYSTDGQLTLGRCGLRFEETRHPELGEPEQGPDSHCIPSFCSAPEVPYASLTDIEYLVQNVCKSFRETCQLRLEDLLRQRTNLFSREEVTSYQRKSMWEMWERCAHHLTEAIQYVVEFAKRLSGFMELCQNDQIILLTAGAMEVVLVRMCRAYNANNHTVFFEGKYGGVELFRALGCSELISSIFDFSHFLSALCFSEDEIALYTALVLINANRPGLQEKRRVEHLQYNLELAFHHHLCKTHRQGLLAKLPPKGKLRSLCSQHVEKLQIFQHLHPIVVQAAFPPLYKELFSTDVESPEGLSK
#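 ROR gamma transcriptional activity was tracked as Gal4-UAS luciferase output in stably transfected Drosophila Schneider cells, with compound added 1 hr before 700 uM copper sulfate induction and a 20 hr ambient-temperature incubation.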
# Gal4-VP16 FLuc: Gal4-VP16 reporter inhibition counter-screen; Drosophila S2 Gal4-VP16 UAS-luciferase, luminescence, 20 h; AID 2546; actives 3.5% (n = 310,000); Potency, µM (series often up to 53.6 µM), inactives show at the highest dose activity, negative = inhibition, hits mostly inhibitors;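 further: Gal4-VP16 expression switched on by copper sulfate through the metallothionein promoter; potency means the concentration at half of the fitted maximal effect; nearly all actives have a fitted effect of over 50% in size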
# ELG1 repair inh: ELG1-dependent DNA repair inhibition; HEK293T ELG1-luciferase reporter, luminescence, 16 h; DNA damage induced by 5-fluorouridine; Potency, µM (doses to about 46.1 µM), for the others: at the top dose activity change, negative = inhibition, usual class: inhibitors; actives 2.3% (n = 330,000); further: potency means the concentration at half of the fitted maximal effect; nearly all actives have a fitted effect of over 55% in size
#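 Quantitative HTS, concentration-response format. 2,000 cells/well co-treated with 5-fluorouridine and compound, 16 hr in 5% CO2 at 37 °C; ONE-Glo luminescence read after 30 min.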
# FBPA coupling cs: inhibits coupling enzyme system, counter-screen for aldolase hits. coupling enzyme system counterscreen, AmpLite Red fluorescence. activity change, negative = inhibition, % at 58.2 µM, hits read low. actives 0.67% (n = 290,000). AID 2472; in the data active means activity change below about -30%
#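 Activity here indicates interference with the coupling reaction, not aldolase inhibition. Compounds at 57.5 uM final met coupling enzymes for 10 min at RT; substrate and AmpLite Red detection followed, with a 525/598 nm fluorescence read after 20 min.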
# TSHR antag: blocks TSH signaling through the human TSH receptor | TSHR-expressing cells, TSH-stimulated cAMP HTRF, 2 h; stronger effect = lower value | activity change, negative = inhibition, % at 11.5 µM | actives 0.2% (n = 330,000) | AID 504810;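 active means activity change below a set negative limit, meaning inhibition stronger than a set level, cut at about -70% in these data; inconclusive means activity change between two set negative limits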
#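 Antagonism was scored as loss of TSH-driven cAMP in TSHR cells, stimulated with 4nM TSH (EC80) for 2 hours at 37 deg C and detected by homogeneous HTRF competition immunoassay.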
# * marks the source's active call; other numbers are inactive results; ? = inconclusive; . = no result given; [ ] = another dose, or the depositor's remark. Unless noted, the call rests on the fitted dose curve; in most records, active means well fitted curve in the direction sought with a large enough effect; inconclusive means small, poorly fitted or top-dose-only effect, or another doubt; inactive means no such curve, though single readings can be large; an effect the other way counts as inactive or inconclusive. On the % scale 0 is the no-effect control and ±100 the full control effect.
SMILES,RORg inh,Gal4-VP16 FLuc,ELG1 repair inh,FBPA coupling cs,TSHR antag
NC(=S)Cc1ccccc1Cl,10µM*,-26%,-10%,4,13
O=C(N/N=C/c1cc(Br)cc(Br)c1O)c1ccncc1,4µM*,-26%,?,5,5
Cc1nc2ccccn2c1C(=O)NCCCN1CCOCC1,-34%[0.365 µM],.,13%,-2,-2
Cc1cc([N+](=O)[O-])nn1CC(=O)Nc1ccc(F)cc1,-31%,-17%,1%,2,-2
CCN(CC)CCCn1c(=S)[nH]c2ccc(Cl)cc2c1=O,11µM*,?,4%,4,3
O=c1c2oc3ccccc3c2[nH]c(=S)n1-c1ccc(F)cc1,4µM*,?,13%,-2,11
Cc1cccc(C(=O)OC(C)C(=O)N2CCN(Cc3ccccc3)CC2)c1 (stereo not drawn),.,.,7%,.,-17
CC(C)(C)c1ccc(OCC(O)CSc2ncn[nH]2)cc1 (stereo not drawn),10µM*,5.6µM*,?,1,-2
CCCn1c(N)c(N(CCOC)C(=O)c2ccc(N(C)S(=O)(=O)c3ccc(C)cc3)cc2)c(=O)[nH]c1=O,.,.,?,.,7
CS(=O)(=O)c1ccc(Cl)c(NC(=O)COC(=O)Cc2c[nH]c3ccccc23)c1,.,.,4%,.,7
O=C(N/N=C/c1ccc(Sc2ccccn2)o1)c1cc2ccccc2cc1O,16µM*,19%[0.365 µM],30%,5,-8
CCOC(=O)C1=CN(Cc2ccco2)S(=O)(=O)N(C)C1c1ccc(F)c(Cl)c1 (stereo not drawn),.,.,-3%,.,13
COc1cc(NC(=O)c2ccccc2)c(OC)cc1NC(=O)Cc1ccc(Br)cc1,?,11µM*,-29%,-2,-12
COc1ccc(/C=C/C(=O)NCC(c2ccc(F)cc2)N2CCOCC2)cc1OC (stereo not drawn),16%,-7%,2%,2,26
COCCn1c(=S)[nH]c2cc(C(=O)N3CCN(c4ccccc4OC)CC3)ccc2c1=O,14µM*,?,-14%,8,-1
COc1cccc(-c2csc(N3CCN(C(=S)Nc4ccc(Cl)cc4)CC3)n2)c1,?,?,?,1,9
O=C(c1ccco1)[C@@H]1[C@@H]2C(=O)N(c3ccc(F)cc3)C(=O)[C@@H]2[C@H]2C=Cc3ccccc3N21,?,?,9%,-8,24
COc1ccc(-c2c(C)nn3c(NC4CCCC4)cc(C)nc23)cc1OC,-44%,-4%,?,-6,5
Cc1cccc(NS(=O)(=O)c2ccc(C)c(C(=O)N(C)C3CCN(C)CC3)c2)c1,.,.,?,.,-4
COc1ccc(OC)c(C2C(C(=O)N(C)C)=C(C)Nc3nc4ccccc4n32)c1 (stereo not drawn),-23%,5%,9%,-2,7
CC(=O)c1sc(N/N=C2\CC3CC2C(C)C3(C)C)nc1C (stereo not drawn),7.1µM*,?,?,-3,-18
COc1ccccc1NC(=O)COc1ccc(-c2nn(C)c(=O)c3ccccc23)cc1,2%,-16%,16µM*,1,-13
CCOC(=O)CSc1nnc([C@H](CC(C)C)NC(=O)OC(C)(C)C)o1,13µM*,2%,17%,1,1
CCN(CCO)c1ccc(NC(=S)Nc2cccc(S(=O)(=O)N(C)C)c2)cc1,-21%,13%,?,-41*,-7
O=C(CSC1CC(=O)N(CCc2ccccc2)C1=O)Nc1ccc(Br)cc1 (stereo not drawn),-1%,-12%,-11%,0,-11
SMILES,RORg inh,Gal4-VP16 FLuc,ELG1 repair inh,FBPA coupling cs,TSHR antag
CCC(C)(C)C1CCc2[nH]nc(C(=O)NC(C)C)c2C1 (stereo not drawn),.,.,-14%,.,-13
O=C(CN(Cc1ccco1)Cc1ccco1)Nc1cc(S(=O)(=O)N2CCCCC2)ccc1Cl,.,.,26µM*,.,-25
Clc1cccc(Nc2nnc(-c3ccccc3)c3ccccc23)c1,-31%,5%,.,-6,.
C=CCN(c1ccccc1)S(=O)(=O)c1cc(C(=O)NC2=NCCS2)ccc1Cl,?,?,21µM*,0,-16
Cc1cccc(C)c1NC(=S)NNc1ncc(C(F)(F)F)cc1Cl,7.9µM*,?,-6%,5,6
COC(=O)CCC(=O)OC1(C)C(=O)C2=CN(Cc3ccc(OC)cc3)C(c3ccc(OC)cc3)=CC2=C(Br)C1=O (stereo not drawn),.,.,.,-3,.
Cc1ccc2nc(SCC(=O)Nc3ccc4c(c3)CCC4)[nH]c2c1,?,11µM*,-3%,0,6
COc1ccc(C(=O)NNC(=O)CSc2nnc(C3CC3)n2C)cc1,-27%,-5%,-5%,0,-3
O=C(CCc1ccccc1)NC(=S)Nc1ccccc1Br,3.5µM*,?,?,-3,-3
CC(C)(C)[C@H]1COC(=O)[C@H](NC(=O)OCC2c3ccccc3-c3ccccc32)C/C=C\C[C@@H](CC(=O)N(CCO)Cc2ccccc2)C(=O)N1,.,.,10µM*,.,-9
O=C(CNC(=O)c1ccccc1F)N/N=C/c1cc(Br)ccc1OC(=O)/C=C/c1ccco1,2.5µM*,3.2µM*,-19%,-6,1
CCN1C(=O)/C(=C\c2ccncc2)SC1=Nc1ccc(C)c(C)c1,11µM*,?,?,0,32
Cc1cccc(/C=N/NC(=O)C(C)Nc2cccc3ccccc23)n1 (stereo not drawn),?,?,?,-20,-1
COc1ccc(-c2cnc3n2CCCCC3)cc1,?,-3%,0%,0,-8
O=C(C[n+]1ccc(Cc2ccccc2)cc1)Nc1ccc([N+](=O)[O-])cc1Cl,-4%,-14%,-7%,4,-1
Cc1ccc(C2CC(c3cccs3)=NN2C(=O)CCl)cc1 (stereo not drawn),18µM*,?,?,2,-6
CN=c1scc(-c2ccccc2F)n1/N=C/c1ccc(O)c(O)c1O,?,-72%,?,-47*,-5
N#Cc1ccccc1/C=N/Nc1nc(-c2ccccc2)c2cc(Cl)ccc2n1,-30%,1%,0%,-1,6
COc1cc(NCCCC(C)N)c2ncccc2c1 (stereo not drawn),2.2µM*,?,?,-58*,24
O=[N+]([O-])c1ccccc1/C=C/c1ccc2ccccc2n1,26%,2%,?,4,4
CCCOc1cccc(C2C(C(=O)c3ccc(C)o3)=C(O)C(=O)N2c2nc(C)c(C(C)=O)s2)c1 (stereo not drawn),14µM*,-2%,13%,7,34
Clc1c(CSc2nc3ccccc3o2)nc2sccn12,?,-9%,?,4,-48
COC(=O)CCC(=O)c1oc2ccc(Cl)cc2c1NC(=O)CCCN1C(=O)c2ccccc2C1=O,-14%,-8%,4.6µM*,1,5
COc1ccccc1CN=Cc1[nH]c2ccc(Br)c(Cl)c2c1O,-101%,11µM*,8%,-44*,5
CC(=O)NC[C@@H]1CN(c2ccc(N3CCOCC3)c(F)c2)C(=O)O1,-14%[10 µM],-2%,.,.,.

# From PubChem BioAssay
